Test systems include S6K1; SBK1; SGK2; SGK3; SGK; SIK2; SIK; SLK.
Conditions in all cases: concentration: 1 μM, replicates: in singlicate; n = 1
Assay [1] concerns RPS6KA4(Kin.Dom.1-N-terminal).
Assay [2] has as its system RPS6KA4(Kin.Dom.2-C-terminal).
The test system of assay [3] is RPS6KA5(Kin.Dom.1-N-terminal).
Assay [4] deals with RPS6KA5(Kin.Dom.2-C-terminal).
Assay [5] relates to T1, RSK1(Kin.Dom.1-N-terminal).
T1 construct: gene RPS6KA1

For assay [6], the system named is T2, RSK1(Kin.Dom.2-C-terminal).
T2 construct: gene RPS6KA1

Assay [7] has as its system T3, RSK2(Kin.Dom.1-N-terminal).
T3 construct: gene RPS6KA3

Assay [8] deals with T4, RSK2(Kin.Dom.2-C-terminal).
T4 construct: gene RPS6KA3

Assay [9] concerns T5, RSK3(Kin.Dom.1-N-terminal).
T5 construct: gene RPS6KA2

In assay [10] the test system is T6, RSK3(Kin.Dom.2-C-terminal).
T6 construct: gene RPS6KA2

Assay [11] deals with T7, RSK4(Kin.Dom.1-N-terminal).
T7 construct: gene RPS6KA6

The test system of assay [12] is T8, RSK4(Kin.Dom.2-C-terminal).
T8 construct: gene RPS6KA6
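Further: KINOMEscan kinase panel screen.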

Take `O=C(Nc1cccc(-c2nn3ccccc3c2-c2ccnc(Nc3cccc(C(F)(F)F)c3)n2)c1)c1c(F)cccc1F` [GSK292658]: the “%Inh” value in assay [1] turned out to be 10%; in assay [2] it was 0%; in assay [3] it was 18%; in [4], 0%; in assay [5], 81%; in assay [6], 0%. Also, the “%Inh” value in assay [7] is 3%; in assay [8], 5%; in assay [9] it was 0%; in assay [10], 14%; in [11], 0%; in assay [12] it was 0%. For the same compound, the “%Inh” value in the assay on S6K1 stood at 0%; in the assay on SBK1 it was 20%; in the assay with SGK2, 0%; with SGK3, 8%; with SGK, 11%; with SIK2, 0%. The “%Inh” value in the assay on SIK was 9%; in the assay with SLK, 54%.

Turning to `Cn1cc(-c2ccc3c(c2)CCN3C(=O)Cc2cccc(Cl)c2)c2c(N)ncnc21` [GSK2606590], the “%Inh” value in [1] came to 22%; in [2] it was 0%; in assay [3], 40%; in assay [4] it was 0%; in assay [5], 4%; in assay [6], 0%. Moreover, the “%Inh” value worked out at 1% in assay [7]; 0% in [8]; 16% in assay [9]; 0% in assay [10]; 0% in assay [11]; 19% in [12]. Besides, the “%Inh” value in the assay with S6K1 is listed as 0%; in the assay on SBK1 it was 9%; in the assay with SGK2, 0%; with SGK3 it was 0%; in the assay with SGK, 0%; in the assay with SIK2, 0%. In addition, the results for the “%Inh” value in the assay on SIK and with SLK were 10% and 67%, respectively.

With `Cc1ccc(C(=O)N2CC[C@@H](O)C2)cc1-n1c(C)cc(OCc2ccc(F)cc2F)c(Br)c1=O`, the “%Inh” value worked out at 2% in assay [1]; 0% in assay [2]; 0% in assay [3]; 0% in assay [4]; 0% in assay [5]; 0% in assay [6]. Further, the “%Inh” value in assay [7] amounted to 0%; in assay [8], 0%; in assay [9], 0%; in assay [10], 18%; in assay [11] it was 0%; in assay [12], 2%. Also, the “%Inh” value in the assay with S6K1 is reported as 0%; with SBK1, 0%; in the assay with SGK2 it was 0%; in the assay with SGK3, 0%; in the assay with SGK, 0%; with SIK2 it was 27%. For the same compound, the “%Inh” value in the assay with SIK was 4%; with SLK, 0%.

As for `CC(=O)N1CCN(c2ccc(Nc3nccc(-c4sc(C(C)C)nc4-c4cccc(NS(=O)(=O)c5cccc(Cl)c5)c4)n3)cn2)CC1` [GSK1660437], the “%Inh” value in assay [1] stood at 10%; in assay [2] it was 0%; in assay [3], 14%; in assay [4], 0%; in [5], 10%; in assay [6] it was 0%. Also, the “%Inh” value amounted to 0% in assay [7]; 4% in assay [8]; 5% in assay [9]; 0% in [10]; 0% in [11]; 6% in [12]. For the same compound, the “%Inh” value with S6K1 came out at 0%; in the assay with SBK1 it was 16%; in the assay with SGK2 it was 0%; in the assay with SGK3, 19%; in the assay with SGK it was 16%; in the assay with SIK2 it was 89%. Besides, the results for the “%Inh” value in the assay on SIK and in the assay with SLK were 99% and 72%, respectively.

Turning to `O=C(Nc1n[nH]c2cc(-c3ccoc3)ccc12)C1CC1` [SB-738481], the “%Inh” value is reported as 0% in assay [1]; 11% in [2]; 0% in assay [3]; 0% in assay [4]; 12% in assay [5]; 0% in [6]. Besides, the “%Inh” value in [7] was 1%; in assay [8] it was 0%; in assay [9] it was 0%; in [10] it was 2%; in assay [11] it was 3%; in assay [12], 1%. The “%Inh” value with S6K1 worked out at 36%; with SBK1 it was 0%; with SGK2, 5%; with SGK3 it was 28%; in the assay on SGK it was 1%; with SIK2 it was 0%. Moreover, the “%Inh” value with SIK was found to be 0%; in the assay on SLK it was 2%.

Source of the values: PMC5540273 (PLoS ONE, 2017).
